# Reference: article PMC7862700, “An all-to-all approach to the identification of sequence-specific readers for epigenetic DNA modifications on cytosine”
# Key:
# Test in all cases: DAPPL (digital affinity profiling via proximity ligation, sequencing); 10 mM Tris-HCl pH 7.5, 50 mM NaCl, 1 mM DTT, 4% glycerol, room temperature, 30 min; GST-TFs on glutathione beads, 16-mer random dsDNA library, 0.1% formaldehyde crosslink after washing; high values mean tight binding
# Conditions in all cases: protein: recombinant; tags: N-terminal GST; dsDNA, one strand shown
# FLI1 = molecular target: T1, FLI1 (Homo sapiens, UniProt Q01543 1-452)
# T1 sequence: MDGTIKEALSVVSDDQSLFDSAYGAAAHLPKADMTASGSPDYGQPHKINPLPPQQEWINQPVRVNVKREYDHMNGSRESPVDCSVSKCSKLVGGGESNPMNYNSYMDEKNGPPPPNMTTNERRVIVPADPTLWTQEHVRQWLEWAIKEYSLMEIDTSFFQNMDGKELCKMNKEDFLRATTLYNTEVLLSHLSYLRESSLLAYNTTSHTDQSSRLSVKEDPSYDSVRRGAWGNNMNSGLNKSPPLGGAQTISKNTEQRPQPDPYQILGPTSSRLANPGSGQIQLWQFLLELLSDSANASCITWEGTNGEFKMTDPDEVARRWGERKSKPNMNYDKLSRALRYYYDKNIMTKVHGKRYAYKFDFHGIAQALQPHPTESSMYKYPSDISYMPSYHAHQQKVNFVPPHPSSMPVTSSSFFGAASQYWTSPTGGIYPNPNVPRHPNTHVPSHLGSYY
# Procedure, shortened: (§1)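 Human transcription factors carrying a GST fusion were produced in yeast, bound to glutathione beads, tagged with DNA barcodes and pooled together with a tag-only sample. Each pool was held with 200 nmole of a random double-stranded 16-mer DNA library in Tris/NaCl/DTT/glycerol buffer for 30 min at room temperature, then washed, crosslinked in 0.1% formaldehyde, proximity-ligated with BsaI/T4 ligase (1 h, 37 °C), PCR-amplified and sequenced on an Illumina NextSeq500. Binding signal is the read frequency of each hexamer for a given factor divided by its frequency in the tag-only sample.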
# GABPA = molecular target: T2, GABPA (Homo sapiens, UniProt Q06546 1-454)
# T2 sequence: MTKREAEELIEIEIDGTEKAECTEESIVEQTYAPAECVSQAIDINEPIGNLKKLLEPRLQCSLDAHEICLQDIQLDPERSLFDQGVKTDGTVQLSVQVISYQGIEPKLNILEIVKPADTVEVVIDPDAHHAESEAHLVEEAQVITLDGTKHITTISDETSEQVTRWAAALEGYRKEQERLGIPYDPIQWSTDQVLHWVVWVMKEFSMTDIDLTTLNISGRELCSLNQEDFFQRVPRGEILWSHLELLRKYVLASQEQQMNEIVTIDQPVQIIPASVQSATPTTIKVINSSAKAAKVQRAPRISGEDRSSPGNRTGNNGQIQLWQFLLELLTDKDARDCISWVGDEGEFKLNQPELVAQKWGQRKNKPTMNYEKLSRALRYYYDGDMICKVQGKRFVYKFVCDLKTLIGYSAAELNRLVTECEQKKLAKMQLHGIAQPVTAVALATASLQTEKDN
# Procedure, shortened: as §1
# ERG = molecular target: T3, ERG (Homo sapiens, UniProt P11308 1-479)
# T3 sequence: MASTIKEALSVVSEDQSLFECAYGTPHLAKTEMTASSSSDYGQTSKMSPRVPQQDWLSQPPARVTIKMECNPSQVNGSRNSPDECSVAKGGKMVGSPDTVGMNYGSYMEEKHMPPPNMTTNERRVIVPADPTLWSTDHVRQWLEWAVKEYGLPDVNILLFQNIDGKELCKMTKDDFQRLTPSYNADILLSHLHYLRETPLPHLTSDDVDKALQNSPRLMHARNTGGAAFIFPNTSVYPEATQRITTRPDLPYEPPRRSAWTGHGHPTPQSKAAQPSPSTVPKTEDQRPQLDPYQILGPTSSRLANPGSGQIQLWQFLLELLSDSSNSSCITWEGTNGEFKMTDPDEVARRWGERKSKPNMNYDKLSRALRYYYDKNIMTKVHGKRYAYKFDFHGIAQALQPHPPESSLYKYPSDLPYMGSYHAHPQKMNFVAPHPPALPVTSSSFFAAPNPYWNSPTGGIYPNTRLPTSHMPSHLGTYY
# Procedure, shortened: as §1
# ELF1 = ELF1 (Homo sapiens, UniProt P32519 1-619)
# Chain of ELF1 (P32519 whole entry): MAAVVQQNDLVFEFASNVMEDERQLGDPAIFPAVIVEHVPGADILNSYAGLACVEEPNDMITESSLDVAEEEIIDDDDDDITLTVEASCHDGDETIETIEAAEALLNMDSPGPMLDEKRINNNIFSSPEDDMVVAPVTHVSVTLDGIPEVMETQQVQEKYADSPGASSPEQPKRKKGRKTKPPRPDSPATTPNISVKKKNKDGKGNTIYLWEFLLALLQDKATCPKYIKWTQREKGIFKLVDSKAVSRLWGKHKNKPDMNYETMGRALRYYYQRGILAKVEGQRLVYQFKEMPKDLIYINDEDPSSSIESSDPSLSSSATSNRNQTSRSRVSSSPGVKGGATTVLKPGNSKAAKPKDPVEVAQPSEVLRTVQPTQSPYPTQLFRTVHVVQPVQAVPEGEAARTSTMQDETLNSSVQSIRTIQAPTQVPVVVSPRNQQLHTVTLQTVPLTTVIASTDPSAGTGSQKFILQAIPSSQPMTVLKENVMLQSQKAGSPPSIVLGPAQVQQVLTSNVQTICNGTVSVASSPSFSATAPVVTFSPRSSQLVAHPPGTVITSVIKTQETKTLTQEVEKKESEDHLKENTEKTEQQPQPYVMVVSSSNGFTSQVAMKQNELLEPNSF
# Procedure, shortened: as §1
# EHF = molecular target: T4, EHF (Homo sapiens, UniProt Q9NZC4 1-300)
# T4 sequence: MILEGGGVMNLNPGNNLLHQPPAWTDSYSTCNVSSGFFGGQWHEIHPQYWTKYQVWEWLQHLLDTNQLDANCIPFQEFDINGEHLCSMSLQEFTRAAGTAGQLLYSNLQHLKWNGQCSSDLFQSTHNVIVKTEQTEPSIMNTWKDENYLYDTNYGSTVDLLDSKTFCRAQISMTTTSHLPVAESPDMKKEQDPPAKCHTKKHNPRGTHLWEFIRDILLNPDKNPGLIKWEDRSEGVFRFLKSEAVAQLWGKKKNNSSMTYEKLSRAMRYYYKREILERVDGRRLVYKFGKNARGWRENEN
# Procedure, shortened: as §1
# SPI1 = SPI1 (Homo sapiens, UniProt P17947 1-270)
# Procedure, shortened: as §1
# SPIB = SPIB (Homo sapiens, UniProt Q01892 1-262)
# Chain of SPIB (Q01892 whole entry): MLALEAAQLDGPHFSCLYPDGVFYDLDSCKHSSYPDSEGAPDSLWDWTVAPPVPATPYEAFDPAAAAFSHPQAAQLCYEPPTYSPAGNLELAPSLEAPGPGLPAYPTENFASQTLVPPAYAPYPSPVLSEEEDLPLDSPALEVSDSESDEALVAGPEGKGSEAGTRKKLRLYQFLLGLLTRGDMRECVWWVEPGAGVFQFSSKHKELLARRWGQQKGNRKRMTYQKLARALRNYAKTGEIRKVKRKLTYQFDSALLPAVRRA
# Procedure, shortened: as §1
# ELK3 = molecular target: T5, ELK3 (Homo sapiens, UniProt P41970 1-407)
# T5 sequence: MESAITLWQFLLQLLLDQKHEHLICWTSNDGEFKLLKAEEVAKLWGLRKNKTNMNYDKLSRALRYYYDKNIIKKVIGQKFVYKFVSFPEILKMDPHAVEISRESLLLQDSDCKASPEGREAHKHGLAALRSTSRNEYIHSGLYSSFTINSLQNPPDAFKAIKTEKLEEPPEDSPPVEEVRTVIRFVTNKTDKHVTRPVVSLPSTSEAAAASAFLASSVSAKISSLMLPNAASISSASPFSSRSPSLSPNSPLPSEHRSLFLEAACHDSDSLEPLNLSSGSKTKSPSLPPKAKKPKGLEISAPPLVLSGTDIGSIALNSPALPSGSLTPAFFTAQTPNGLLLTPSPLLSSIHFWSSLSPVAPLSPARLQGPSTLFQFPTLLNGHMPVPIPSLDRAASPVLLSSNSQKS
# Procedure, shortened: as §1
# FEV = molecular target: T6, FEV (Homo sapiens, UniProt Q99581 1-238)
# T6 sequence: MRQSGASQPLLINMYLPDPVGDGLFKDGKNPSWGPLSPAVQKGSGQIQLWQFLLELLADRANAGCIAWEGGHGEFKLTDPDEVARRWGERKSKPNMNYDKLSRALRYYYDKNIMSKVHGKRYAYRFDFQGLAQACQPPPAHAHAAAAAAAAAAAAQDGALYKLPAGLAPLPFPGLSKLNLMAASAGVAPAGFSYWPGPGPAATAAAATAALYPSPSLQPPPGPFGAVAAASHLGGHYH
# Procedure, shortened: as §1
# ETV5 = ETV5 (Homo sapiens, UniProt P41161 1-510)
# Chain of ETV5 (P41161 whole entry): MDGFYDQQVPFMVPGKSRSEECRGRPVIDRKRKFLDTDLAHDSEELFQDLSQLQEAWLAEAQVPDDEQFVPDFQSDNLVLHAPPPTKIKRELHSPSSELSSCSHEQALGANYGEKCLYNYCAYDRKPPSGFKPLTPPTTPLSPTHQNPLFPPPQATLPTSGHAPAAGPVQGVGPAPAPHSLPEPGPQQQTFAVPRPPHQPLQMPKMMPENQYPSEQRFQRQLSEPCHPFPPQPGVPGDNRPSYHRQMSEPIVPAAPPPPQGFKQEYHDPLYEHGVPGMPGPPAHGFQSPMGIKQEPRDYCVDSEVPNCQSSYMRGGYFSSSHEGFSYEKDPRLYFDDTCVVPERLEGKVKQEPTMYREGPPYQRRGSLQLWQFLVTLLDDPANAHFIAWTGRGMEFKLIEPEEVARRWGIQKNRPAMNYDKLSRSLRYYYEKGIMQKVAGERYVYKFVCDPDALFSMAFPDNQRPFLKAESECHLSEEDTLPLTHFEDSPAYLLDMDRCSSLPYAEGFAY
# Procedure, shortened: as §1
# SPIC = molecular target: T7, SPIC (Homo sapiens, UniProt Q8N5J4 1-248)
# T7 sequence: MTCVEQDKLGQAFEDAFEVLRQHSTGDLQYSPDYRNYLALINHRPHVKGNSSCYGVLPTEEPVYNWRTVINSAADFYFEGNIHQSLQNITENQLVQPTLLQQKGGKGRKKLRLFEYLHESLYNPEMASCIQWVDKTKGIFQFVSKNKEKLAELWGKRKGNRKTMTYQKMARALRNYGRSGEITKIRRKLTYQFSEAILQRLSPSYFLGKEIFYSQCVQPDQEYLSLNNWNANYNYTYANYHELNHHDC
# Procedure, shortened: as §1
# ELF4 = ELF4 (Homo sapiens, UniProt Q99607 1-663)
# Chain of ELF4 (Q99607 whole entry): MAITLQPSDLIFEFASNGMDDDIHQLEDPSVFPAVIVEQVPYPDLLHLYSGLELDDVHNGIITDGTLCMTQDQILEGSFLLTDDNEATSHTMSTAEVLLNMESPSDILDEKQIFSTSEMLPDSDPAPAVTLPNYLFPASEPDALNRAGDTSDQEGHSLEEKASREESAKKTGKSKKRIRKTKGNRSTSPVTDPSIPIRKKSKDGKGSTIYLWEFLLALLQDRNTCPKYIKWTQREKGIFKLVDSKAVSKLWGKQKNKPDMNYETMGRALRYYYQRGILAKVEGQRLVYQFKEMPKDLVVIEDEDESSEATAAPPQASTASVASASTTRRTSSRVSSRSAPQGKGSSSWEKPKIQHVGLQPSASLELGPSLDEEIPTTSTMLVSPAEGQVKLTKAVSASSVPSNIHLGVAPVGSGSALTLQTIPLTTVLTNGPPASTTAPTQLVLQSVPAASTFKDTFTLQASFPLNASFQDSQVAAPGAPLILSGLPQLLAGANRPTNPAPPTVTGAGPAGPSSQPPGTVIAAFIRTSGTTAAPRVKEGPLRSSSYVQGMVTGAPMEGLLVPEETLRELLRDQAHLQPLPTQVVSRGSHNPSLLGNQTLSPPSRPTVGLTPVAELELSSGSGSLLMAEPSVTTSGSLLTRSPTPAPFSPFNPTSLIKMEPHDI
# Procedure, shortened: as §1
# ETV1 = ETV1 (Homo sapiens, UniProt P50549 1-477)
# Chain of ETV1 (P50549 whole entry): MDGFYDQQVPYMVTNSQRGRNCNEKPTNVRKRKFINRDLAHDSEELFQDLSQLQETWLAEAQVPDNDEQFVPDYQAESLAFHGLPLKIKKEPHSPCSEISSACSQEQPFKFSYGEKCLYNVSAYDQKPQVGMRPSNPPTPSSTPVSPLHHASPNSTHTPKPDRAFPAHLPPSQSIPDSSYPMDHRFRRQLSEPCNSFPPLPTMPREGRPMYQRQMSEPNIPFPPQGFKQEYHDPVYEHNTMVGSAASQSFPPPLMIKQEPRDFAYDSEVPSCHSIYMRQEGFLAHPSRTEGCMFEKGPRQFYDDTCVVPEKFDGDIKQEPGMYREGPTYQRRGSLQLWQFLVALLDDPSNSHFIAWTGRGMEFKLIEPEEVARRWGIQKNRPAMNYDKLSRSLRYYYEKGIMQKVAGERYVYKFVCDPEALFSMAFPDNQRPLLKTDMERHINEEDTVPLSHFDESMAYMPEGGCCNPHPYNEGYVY
# Procedure, shortened: as §1
# ERF = molecular target: T8, ERF (Homo sapiens, UniProt P50548 1-548)
# T8 sequence: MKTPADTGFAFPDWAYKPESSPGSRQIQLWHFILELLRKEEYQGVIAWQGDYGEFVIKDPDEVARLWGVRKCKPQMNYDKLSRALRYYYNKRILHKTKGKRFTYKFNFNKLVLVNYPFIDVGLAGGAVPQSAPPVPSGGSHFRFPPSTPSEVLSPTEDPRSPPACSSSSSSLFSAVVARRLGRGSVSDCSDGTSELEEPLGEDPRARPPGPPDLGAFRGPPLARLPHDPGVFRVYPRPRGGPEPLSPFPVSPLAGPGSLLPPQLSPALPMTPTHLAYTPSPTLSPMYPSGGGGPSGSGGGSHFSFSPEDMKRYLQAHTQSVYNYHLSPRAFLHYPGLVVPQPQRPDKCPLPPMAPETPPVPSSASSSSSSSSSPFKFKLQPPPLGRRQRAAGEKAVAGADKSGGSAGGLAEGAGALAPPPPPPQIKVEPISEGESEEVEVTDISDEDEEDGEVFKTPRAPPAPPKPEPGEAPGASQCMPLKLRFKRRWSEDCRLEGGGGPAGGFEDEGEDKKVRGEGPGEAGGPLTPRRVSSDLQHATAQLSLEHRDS
# Procedure, shortened: as §1
# ETV3L = molecular target: T9, ETV3L (Homo sapiens, UniProt Q6ZN32 1-361)
# T9 sequence: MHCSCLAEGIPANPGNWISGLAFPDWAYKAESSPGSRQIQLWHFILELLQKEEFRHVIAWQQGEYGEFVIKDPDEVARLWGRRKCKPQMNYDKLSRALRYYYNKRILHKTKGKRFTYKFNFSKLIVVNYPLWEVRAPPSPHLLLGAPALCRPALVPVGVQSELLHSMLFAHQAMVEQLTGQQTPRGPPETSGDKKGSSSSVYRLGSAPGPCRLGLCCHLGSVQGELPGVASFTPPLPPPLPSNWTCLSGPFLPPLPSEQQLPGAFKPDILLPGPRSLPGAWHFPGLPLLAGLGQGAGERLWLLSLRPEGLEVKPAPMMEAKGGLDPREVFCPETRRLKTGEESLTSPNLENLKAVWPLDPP
# Procedure, shortened: as §1
# ETS2 = molecular target: T10, ETS2 (Homo sapiens, UniProt P15036 1-469)
# T10 sequence: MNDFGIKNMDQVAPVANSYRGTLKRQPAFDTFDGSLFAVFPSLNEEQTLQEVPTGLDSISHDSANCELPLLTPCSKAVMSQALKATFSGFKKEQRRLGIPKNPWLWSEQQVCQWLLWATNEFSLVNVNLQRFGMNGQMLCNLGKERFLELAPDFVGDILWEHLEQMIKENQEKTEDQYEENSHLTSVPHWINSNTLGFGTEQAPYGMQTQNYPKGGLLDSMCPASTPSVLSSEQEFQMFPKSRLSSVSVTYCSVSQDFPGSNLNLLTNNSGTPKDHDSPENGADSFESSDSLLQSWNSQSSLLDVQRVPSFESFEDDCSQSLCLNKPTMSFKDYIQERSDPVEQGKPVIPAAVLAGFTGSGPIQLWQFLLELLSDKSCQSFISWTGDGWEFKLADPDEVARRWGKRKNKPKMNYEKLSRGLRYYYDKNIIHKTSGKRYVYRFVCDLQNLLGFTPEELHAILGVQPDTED
# Procedure, shortened: as §1
# SPDEF = molecular target: T11, SPDEF (Homo sapiens, UniProt O95238 1-335)
# T11 sequence: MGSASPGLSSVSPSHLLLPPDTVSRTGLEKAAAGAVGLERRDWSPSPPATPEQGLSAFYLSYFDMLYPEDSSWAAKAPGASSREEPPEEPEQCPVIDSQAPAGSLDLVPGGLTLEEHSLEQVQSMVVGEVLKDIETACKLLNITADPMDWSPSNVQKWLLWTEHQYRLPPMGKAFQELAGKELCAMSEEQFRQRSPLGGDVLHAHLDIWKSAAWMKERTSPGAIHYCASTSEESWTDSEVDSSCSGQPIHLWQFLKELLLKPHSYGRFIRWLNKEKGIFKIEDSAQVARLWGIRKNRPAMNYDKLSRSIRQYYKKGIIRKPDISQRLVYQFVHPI
# Procedure, shortened: as §1
# ETV3 = molecular target: T12, ETV3 (Homo sapiens, UniProt P41162-2 1-143)
# T12 sequence: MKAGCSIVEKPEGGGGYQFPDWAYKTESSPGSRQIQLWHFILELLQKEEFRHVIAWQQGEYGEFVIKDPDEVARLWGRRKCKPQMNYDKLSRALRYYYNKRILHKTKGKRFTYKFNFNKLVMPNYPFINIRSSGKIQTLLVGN
# Procedure, shortened: as §1
# ETV6 = ETV6 (Homo sapiens, UniProt P41212 1-452)
# Chain of ETV6 (P41212 whole entry): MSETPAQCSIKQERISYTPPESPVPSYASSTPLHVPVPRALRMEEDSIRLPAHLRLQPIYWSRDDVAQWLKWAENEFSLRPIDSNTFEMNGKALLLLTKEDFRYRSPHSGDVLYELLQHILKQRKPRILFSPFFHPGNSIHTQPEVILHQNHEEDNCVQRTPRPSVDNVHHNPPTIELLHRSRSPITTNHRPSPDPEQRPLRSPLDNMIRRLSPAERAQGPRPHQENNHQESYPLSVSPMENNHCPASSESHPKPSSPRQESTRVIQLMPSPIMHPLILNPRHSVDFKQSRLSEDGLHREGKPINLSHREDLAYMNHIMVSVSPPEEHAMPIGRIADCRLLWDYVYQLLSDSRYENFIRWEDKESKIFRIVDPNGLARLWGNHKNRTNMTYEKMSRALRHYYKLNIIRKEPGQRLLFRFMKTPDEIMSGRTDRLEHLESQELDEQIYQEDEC
# Procedure, shortened: as §1
sequence,measurement,setting,value
ATACCG,binding signal,FLI1,"1.16 fold enrichment (6-mer frequency, TF over GST control)"
same,binding signal,GABPA,"1.02 fold enrichment (6-mer frequency, TF over GST control)"
same,binding signal,ERG,"1.16 fold enrichment (6-mer frequency, TF over GST control)"
same,binding signal,ELF1,"1.11 fold enrichment (6-mer frequency, TF over GST control)"
same,binding signal,EHF,"1.12 fold enrichment (6-mer frequency, TF over GST control)"
same,binding signal,SPI1,"1.06 fold enrichment (6-mer frequency, TF over GST control)"
same,binding signal,SPIB,"1.12 fold enrichment (6-mer frequency, TF over GST control)"
same,binding signal,ELK3,"1.15 fold enrichment (6-mer frequency, TF over GST control)"
same,binding signal,FEV,"1.25 fold enrichment (6-mer frequency, TF over GST control)"
same,binding signal,ETV5,"1.1 fold enrichment (6-mer frequency, TF over GST control)"
same,binding signal,SPIC,"1.05 fold enrichment (6-mer frequency, TF over GST control)"
same,binding signal,ELF4,"1.12 fold enrichment (6-mer frequency, TF over GST control)"
same,binding signal,ETV1,"1.14 fold enrichment (6-mer frequency, TF over GST control)"
same,binding signal,ERF,"1.08 fold enrichment (6-mer frequency, TF over GST control)"
same,binding signal,ETV3L,"1.1 fold enrichment (6-mer frequency, TF over GST control)"
same,binding signal,ETS2,"1.11 fold enrichment (6-mer frequency, TF over GST control)"
same,binding signal,SPDEF,"1.19 fold enrichment (6-mer frequency, TF over GST control)"
same,binding signal,ETV3,"1.2 fold enrichment (6-mer frequency, TF over GST control)"
same,binding signal,ETV6,"1.09 fold enrichment (6-mer frequency, TF over GST control)"
